Lassa entry inh: inhibitors of Lassa virus binding or cell entry. hit rate 1.2% among 300,000. Potency, µM (highest dose often 37.9 µM), without a hit: at the top dose activity change, negative = inhibition, usual class: inhibitors. AID 540256. Lassa virus pseudotype entry inhibition, cell reporter; calls by dose curve; tested in HEK293 cells; note: nearly all actives have a fitted effect of over 50% in size
Sm TGR inh: S. mansoni TGR enzyme inhibition; hit rate 3% among 360,000; AID 485364; purified TGR, DTNB reduction, TNB absorbance 405 nm; Potency, µM (top dose mostly 114 µM), inactives show at the highest dose activity change, negative = inhibition, usual class: inhibitors; Q962Y6; note: nearly all actives have a fitted effect of over 60% in size
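TGR 20 nM + NADPH 100 uM (dispensed conc.), cpd preinc 15 min RT; start with NADPH (500 uM addition) then DTNB (15 mM addition). Kinetic TNB absorbance, 405 nm filter. Four-parameter Hill fit across titration.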
Marburg entry inh: Marburg virus entry inhibition; hit rate 1.8% among 300,000; Potency, µM (top dose mostly 37.8 µM), without a hit: at the highest dose activity change, negative = inhibition, hits mostly inhibitors; Marburg virus pseudotyped entry inhibition, cell reporter; AID 540276; calls by dose curve; tested in HEK293 cells
RE007 growth inh: less growth of the S. pombe RE007 Vpr strain. S. pombe RE007 Vpr strain, BacTiter-Glo ATP luminescence, 24 h. Potency, µM (series often up to 92.2 µM), inactives show top-dose activity change, negative = less growth, most hits filed as inhibitors. hit rate 0.21% among 360,000; active = well fitted falling curve with a large enough effect; inconclusive = small, poorly fitted or top-dose-only effect; inactive = no such curve, though single readings can be large or run the other way; note: nearly all actives have a fitted effect of over 50% in size
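Fission yeast strain RE007, carrying one chromosomally integrated HIV-1 vpr copy, was seeded at OD 0.01 in PMG+AL medium with 23 nL pinned compound. After 24 h at 30 °C and 99% humidity, viability was read by BacTiter-Glo luminescence.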
FMDV antiviral: blocks foot and mouth disease virus; AID 1159524; Potency, µM (titrated, usually from 57.9 µM), inactives show top-dose activity change, negative = inhibition, hits mostly inhibitors; FMDV antiviral cell-based qHTS; hit rate 1.2% among 410,000; calls by dose curve; tested in HEK293T cells; note: read-out not given here; nearly all actives have a fitted effect of over 45% in size
HCV inh: HCV inhibition; Potency, µM (titrated, usually from 41.8 µM), without a hit: at the top dose activity change, negative = inhibition, actives largely listed as inhibitors; hit rate 3.4% among 340,000; Huh7.5.1 HCVcc-Cre infection, luciferase reporter, 44 h
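Seed cells (1,000/well) for 4 h; treat with compound and infect with HCVcc-Cre, moi about 0.5. Incubate 44 h, then detect luciferase activity.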
* hit, by the source's call; ? = inconclusive; / = no result given; [ ] = another dose, or the depositor's remark. A selection: hits, their analogues and other compounds. The true share with any hit is near 7.2%. Unless noted, calls come from the whole dose curve; as a rule, active = well fitted curve in the direction sought with a large enough effect; inconclusive = small, poorly fitted or top-dose-only effect, or another doubt; inactive = no such curve, though single readings can be large; an effect the other way counts as inactive or inconclusive. % is set by controls: 0 for no effect and ±100 for the full control effect; potency is the fitted concentration of half-maximal effect.

SMILES	Lassa entry inh	Sm TGR inh	Marburg entry inh	RE007 growth inh	FMDV antiviral	HCV inh
CCOc1cc(C(=O)Nc2ccc(-c3nnc4n3CCCCC4)cc2)cc(OCC)c1OCC	-5%[46.1 µM]	7%	/	/	-25%	/
CCOC(=O)c1c(C)[nH]c(CCC(=O)NCc2cc(Br)ccc2OC)c1C	-18%[46.1 µM]	-35%	/	/	5%	/
COc1cccc(-n2c(SCC(=O)Nc3cc(C)ccc3C)nc3c(oc4ccccc43)c2=O)c1	/	-1%	?	/	-13%	/
Cc1cc(N)n2nc(C)c(-c3ccc(Cl)cc3)c2n1	-10%	7%	?	-5%	0%	11µM*
COc1cccc(CN2CCN(Cc3ccc(C)o3)CC2CCO)c1 (configuration not stated)	/	35µM*	/	10%	64%	4%
CC(=O)c1ccc(NC(=O)c2cc3sccc3n2Cc2ccc(Cl)cc2)cc1	1%[46.1 µM]	2%	2%[46.1 µM]	/	-12%	/
COc1ccc(S(=O)(=O)c2cn(CC(=O)Nc3ccccc3)c3ccc(Cl)cc3c2=O)cc1	0%[46.1 µM]	1%	-8%[46.1 µM]	/	26%	/
COc1ccc(NC(=O)c2ccc(NCCCN3CCOCC3)c([N+](=O)[O-])c2)cc1	7%	-9%	-17%	-13%	-6%	13µM*
Cc1ccc(NC(=O)c2cc(N3C(=O)C=CC3=O)ccc2N2CCOCC2)cc1Cl	-8%	0.71µM*	-10%	7.9µM*	?	?
COC(=O)c1ccc(NC(=O)c2c(-c3ccccc3)c(-c3ccccc3)nn(C)c2=O)cc1	25%[46.1 µM]	-5%	-15%[46.1 µM]	/	-16%	/
O=C(COc1ccccc1F)Nc1nnc(S(=O)(=O)N2CCCCCC2)s1	15%[46.1 µM]	9%	/	/	-17%	/
Cc1cccc(N2CCN(C(=O)C3CCN(S(=O)(=O)c4c(C)noc4C)CC3)CC2)c1C	-5%[46.1 µM]	-2%	-10%[46.1 µM]	3%	?	13µM*
O=C(N/N=C/c1cc(Br)c(Br)s1)c1ccncc1	10µM*	1%	?	0%	19%	?
Cc1ccc(NS(=O)(=O)c2ccc(-c3cc(C)no3)cc2)c(Br)c1	?	7%	/	/	-19%	/
OC(CNCc1ccco1)Cn1c2ccccc2c2ccccc21 (configuration not stated)	?	-7%	16µM*	6%	-7%	?
N=c1c(-c2nc3ccccc3[nH]2)cc(C(=O)c2ccco2)nn1-c1ccccc1	-8%	0%	?	9%	-24%	7.9µM*
COc1ccc(O)c(/C=N/NC(=S)Nc2cccc(S(=O)(=O)N(C)C)c2)c1	4.6µM*	-7%	3.7µM*	15%	0%	?
CC(=O)Nc1cccc(-c2nnc(-c3ccccc3)o2)c1	0%	2%	?	-11%	-4%	6%
Clc1cccc(-n2ncc3c(N4CCN(Cc5ccccc5)CC4)ncnc32)c1	0%[46.1 µM]	4%	/	/	?	/
COc1ccc(Cn2c(-c3ccc(OC)cc3)nc3ccccc32)cc1	3%	-4%	17%	-13%	-9%	?
O=C(CCl)Nc1cc(-c2ccccc2)nn1-c1ccccc1	?	13µM*	5.2µM*	-9%	-67%	14µM*
O=C(O)c1ccc(/C=N/Nc2ccc(F)cc2F)cc1	2.8µM*	-18%	14µM*	154%	-74%	23%
Nc1cccc2c1C(=O)N(C(=O)/C=C/c1cccc(Br)c1)C2=O	?	2.5µM*	-28%[46.1 µM]	?	?	?
CC(C)(C)NS(=O)(=O)c1ccc(CCC(=O)NCc2ccco2)cc1	18%	35µM*	-2%	17%	29%	9%
O=C(Nc1cccc(C(F)(F)F)c1)c1csc(-c2ccncc2)n1	?	-11%	?	7%	100µM*	-8%
SMILES	Lassa entry inh	Sm TGR inh	Marburg entry inh	RE007 growth inh	FMDV antiviral	HCV inh
O=C(CCNS(=O)(=O)c1ccc2c(c1)CCN2C(=O)C1CC1)Nc1ccc(F)cc1F	-15%[46.1 µM]	-35%	/	/	0%	/
COc1ccc(CCNC(=O)CSc2nnnn2-c2cccc(C(C)=O)c2)cc1OC	8%[46.1 µM]	2%	12%[46.1 µM]	/	-3%	/
COc1cc2c(cc1OC)CN(C(=O)c1ccccc1C(=O)O)CC2	-12%	79µM*	-27%[46.1 µM]	-7%	-3%	-2%
Cc1cc(C)c(O)c(-c2n[nH]c3c2C(c2cccc(O)c2)N(Cc2ccco2)C3=O)c1 (configuration not stated)	/	7%	/	18%	-20%	11µM*
C=CCCCN1C(=O)NC(c2ccccc2)C(C(=O)OC)=C1C (configuration not stated)	/	/	-29%[14.2 µM]	/	/	/
Cc1ccc(N(CC(=O)NCc2ccc(OC(C)C)cc2)S(=O)(=O)N(C)C)cc1	5µM*	5%	/	/	?	/
Cc1ccc(C)c(N2CCN(c3nc4c(S(=O)(=O)c5ccccc5)nnn4c4ccc(Cl)cc34)CC2)c1	/	3%	2%[46.1 µM]	/	0%	/
O=C(O)c1ccc(-n2nc(C(F)(F)F)c3c2CCCC3)cc1	-1%	-2%	?	8%	34%	-12%
COC(=O)c1sc2nc(-c3ccco3)ccc2c1N	?	2.8µM*	-25%	-16%	-27%	-4%
Cc1cc(SCC(=O)O)nc2ccccc12	17%	13%	?	2%	-16%	6%
C[C@@H]1CC[C@H]2C(=O)O[C@@H](Cc3ccccc3)CN2[C@H]1c1ccc(Br)cc1	/	/	7%[14.2 µM]	/	/	/
CCCc1nn2c(=O)cc(COC(=O)c3cccc(NC(=O)COc4ccccc4C)c3)nc2s1	?	6%	/	/	14µM*	/
O=C(Nc1cccc(S(=O)(=O)Nc2ccc(Cl)cc2)c1)c1cc2c(s1)CCCC2	?	0%	?	7%	-10%	11µM*
CC(C)N(CCO)Cc1nc(N2CCOCC2)c2cc(Cl)ccc2n1	/	/	/	/	-3%	/
Oc1c(Br)cc(Cl)cc1C=Nc1ccccc1Br	5%	22µM*	-26%	-12%	0%	9%
CCN(CC)c1ccc2cc(-c3nc(-c4ccccc4)no3)c(=O)oc2c1	0%[46.1 µM]	6%	/	/	56%	/
COc1ccc(NC(=O)C2Cc3c(-c4cccc(NC(C)=O)c4)ccnc3O2)cc1 (configuration not stated)	/	/	/	0%	?	/
NC(=S)n1[nH]c(-c2ccc([N+](=O)[O-])cc2)c(N=Nc2ccccc2[N+](=O)[O-])c1=O	/	-25%	/	4%	-15%	-4%
CN(C)C(=O)c1ccc(-n2nc(C(F)(F)F)c3c2CCCC3)cc1	-8%	25%	?	-6%	-23%	10µM*
